Results from PubChem BioAssay (NCI).
About 79,000 compounds went through this panel and 15% of them were active in at least one assay; those are over-represented in the sample as a whole. The source made the active and inactive calls. No stated cut-off is given here; in the data, active means growth inhibition above about 70%; inactive means the rest.

Assays:
[1] = NCI Yeast Anticancer Drug Screen. Data for the wt1 strain (AID 149);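 further: 0% = growth of vehicle-treated wt1 cultures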; conditions: S. cerevisiae wt1 strain (SPY 50644) growth inhibition, stronger effect = higher value
Method in brief: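 Each compound is tested on wt1 yeast and the loss of growth versus vehicle gives the inhibition value.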

[2] = NCI Yeast Anticancer Drug Screen. Data for the rad50EPP+ strain (AID 151);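 further: 0% = growth of vehicle-treated control cultures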; conditions: S. cerevisiae rad50 mutant strain, stronger effect = higher value
Method in brief: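 Measured: growth inhibition of rad50EPP+ yeast. Reference: vehicle-treated controls. Screen uses strains with defined genetic alterations in DNA damage repair or cell cycle control.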

[3] = NCI Yeast Anticancer Drug Screen. Data for the mgt1 strain (AID 153); conditions: S. cerevisiae mgt1 mutant growth inhibition, stronger effect = higher value
Method in brief: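 Compounds were applied to mgt1 mutant yeast, and growth was then compared against vehicle-treated control cultures to give percent inhibition.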

[4] = NCI Yeast Anticancer Drug Screen. Data for the rad50 strain (AID 155);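 further: 0% = growth of vehicle-only cultures of the same strain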; conditions: S. cerevisiae rad50 strain growth inhibition, stronger effect = higher value
Method in brief: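 Vehicle-treated cultures provide the reference for the growth inhibition reported for compound-exposed, repair-deficient yeast.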

[5] = NCI Yeast Anticancer Drug Screen. Data for the mec2-1 strain (AID 157); conditions: S. cerevisiae mec2-1 strain, stronger effect = higher value
Method in brief: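 Compounds were applied to mec2-1 yeast cells. Their growth was then compared with that of vehicle-treated cultures to give growth inhibition.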

[6] = NCI Yeast Anticancer Drug Screen. Data for the rad14 strain (AID 159);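 further: 0% = growth of vehicle-treated control cultures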; conditions: S. cerevisiae rad14 strain growth inhibition, stronger effect = higher value
Method in brief: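 Inhibition of growth is reported for a repair-deficient yeast mutant following compound treatment, calculated relative to cultures that received vehicle.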

[7] = NCI Yeast Anticancer Drug Screen. Data for the sgs1 mgt1 strain (AID 161);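 further: 0% = growth of cultures given vehicle only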; conditions: S. cerevisiae sgs1 mgt1 strain, stronger effect = higher value
Method in brief: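 Yeast cells carrying a defined DNA-repair defect were exposed to test compounds. Growth inhibition was measured relative to vehicle-treated controls.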

[8] = NCI Yeast Anticancer Drug Screen. Data for the CLN2oe strain (AID 163);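 further: 0% = growth of vehicle-only control cultures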; conditions: S. cerevisiae CLN2oe strain, stronger effect = higher value
Method in brief: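 Cells of an engineered yeast line with disturbed cell-cycle regulation are treated with compound. Inhibition of growth is then calculated relative to the vehicle-treated reference.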

[9] = NCI Yeast Anticancer Drug Screen. Data for the cln2 rad14 strain (AID 165);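 further: 0% = growth equal to vehicle treated cultures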; conditions: S. cerevisiae cln2 rad14 strain, stronger effect = higher value
Method in brief: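 Strain: cln2 rad14 yeast, altered in cell cycle control and DNA damage repair. Read-out: growth inhibition vs vehicle.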

[10] = NCI Yeast Anticancer Drug Screen. Data for the bub3 strain (AID 167); conditions: S. cerevisiae bub3 mutant strain, stronger effect = higher value
Method in brief: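 Mutant yeast screening strain plus compound; vehicle-treated cultures serve as the 0% inhibition reference.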

[11] = NCI Yeast Anticancer Drug Screen. Data for the wt2 strain (AID 169); conditions: S. cerevisiae wt2 strain growth inhibition, stronger effect = higher value
Method in brief: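 Growth of compound-treated yeast is measured and expressed as inhibition relative to vehicle-only controls.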

[12] = NCI Yeast Anticancer Drug Screen. Data for the mlh1 strain (AID 171);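 further: 0% = growth of vehicle-treated control cultures of the same strain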; conditions: S. cerevisiae mlh1 strain growth inhibition, stronger effect = higher value
Method in brief: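 Test agents were incubated with yeast bearing a defined DNA damage repair or cell cycle control alteration; values are growth inhibition normalised to vehicle-treated cultures.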

[13] = NCI Yeast Anticancer Drug Screen. Data for the sgs1 strain (AID 173);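 further: 0% = growth of vehicle-only control cultures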; conditions: S. cerevisiae sgs1 mutant, stronger effect = higher value
Method in brief: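 Strain with an altered DNA repair or cell cycle pathway exposed to compound. Growth then measured. Value = inhibition versus vehicle control.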

[14] = NCI Yeast Anticancer Drug Screen. Data for the mlh1 rad18 strain (AID 175); conditions: S. cerevisiae mlh1 rad18 strain growth inhibition, stronger effect = higher value
Method in brief: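 A repair-deficient yeast strain is exposed to test compound, and growth is scored relative to vehicle-treated controls.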

[15] = NCI Yeast Anticancer Drug Screen. Data for the rad18 strain (AID 177); conditions: S. cerevisiae rad18 mutant growth inhibition, stronger effect = higher value
Method in brief: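 DNA-repair-defective yeast; compound treatment; growth inhibition scored against vehicle.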

[16] = at 5.0 µM (retest, dose inferred, filed as 0.5)
[17] = at 50.0 µM (retest, dose inferred, filed as 5.0)

Measured: growth inhibition

CCN(CC)c1ccc(N=Nc2cc(S(=O)(=O)O)ccc2O)c(O)c1
active: [4]; [17] 73% | [5]; [17] 81% | [14]; [17] 75%
inactive: [1]; at 1.2 µM 8% | [1]; at 3.7 µM 15% | [1]; at 11.0 µM 20% | [1]; at 33.0 µM 29% | [1]; at 100.0 µM 51% | [2]; at 1.2 µM 8% | [2]; at 3.7 µM -8% | [2]; at 11.0 µM -19% | [2]; at 33.0 µM -23% | [2]; at 100.0 µM -46% | [3]; at 1.2 µM 3% | [3]; at 3.7 µM -9% | [3]; at 11.0 µM 4% | [3]; at 33.0 µM 9% | [3]; at 100.0 µM 27% | [4]; at 1.2 µM -11% | [4]; at 3.7 µM -19% | [4]; [16] 56% | [4]; at 11.0 µM -33% | [4]; at 33.0 µM -28% | [4]; at 50.0 µM 29.2% | [4]; at 100.0 µM -13% | [5]; at 1.2 µM -28% | [5]; at 3.7 µM -7% | [5]; [16] 55% | [5]; at 11.0 µM -19% | [5]; at 33.0 µM -9% | [5]; at 50.0 µM -14.1% | [5]; at 100.0 µM 22% | [6]; at 1.2 µM -15% | [6]; at 3.7 µM -9% | [6]; at 11.0 µM 3% | [6]; at 33.0 µM 1% | [6]; at 100.0 µM 5% | [7]; [16] -13% | [7]; [17] -3% | [7]; at 50.0 µM 66.1% | [8]; at 1.2 µM 8% | [8]; at 3.7 µM 18% | [8]; at 11.0 µM 4% | [8]; at 33.0 µM 9% | [8]; at 100.0 µM 10% | [9]; [16] 32% | [9]; [17] 39% | [9]; at 50.0 µM 21.5% | [10]; at 1.2 µM 24% | [10]; at 3.7 µM 17% | [10]; [16] 24% | [10]; at 11.0 µM 7% | [10]; at 33.0 µM 11% | [10]; [17] 45% | [10]; at 50.0 µM 50.9% | [10]; at 100.0 µM 35% | [11]; at 1.2 µM -13% | [11]; at 3.7 µM -6% | [11]; at 11.0 µM -42% | [11]; at 33.0 µM -64% | [11]; at 100.0 µM -38% | [12]; at 1.2 µM -12% | [12]; at 3.7 µM -37% | [12]; at 11.0 µM -22% | [12]; at 33.0 µM -3% | [12]; at 100.0 µM -12% | [13]; at 1.2 µM -13% | [13]; at 3.7 µM -10% | [13]; at 11.0 µM -12% | [13]; at 33.0 µM -1% | [13]; at 100.0 µM -15% | [14]; [16] 42% | [14]; at 50.0 µM 19.9% | [15]; at 1.2 µM 2% | [15]; at 3.7 µM 3% | [15]; at 11.0 µM 2% | [15]; at 33.0 µM -2% | [15]; at 100.0 µM 7%

CNC(=O)OCc1c(COC(=O)NC)c(C)n(-c2ccc(Cl)c(Cl)c2)c1C
inactive: [1]; at 1.2 µM -51% | [1]; at 3.7 µM -53% | [1]; at 11.0 µM -54% | [2]; at 1.2 µM -23% | [2]; at 3.7 µM -19% | [2]; at 11.0 µM -25% | [2]; at 33.0 µM -18% | [2]; at 100.0 µM 65% | [3]; at 1.2 µM -35% | [3]; at 3.7 µM -40% | [3]; at 11.0 µM -14% | [4]; at 1.2 µM -37% | [4]; at 3.7 µM -34% | [4]; [16] 25% | [4]; at 11.0 µM -16% | [5]; at 1.2 µM -27% | [5]; at 3.7 µM -22% | [5]; [16] 23% | [5]; at 11.0 µM -26% | [6]; at 1.2 µM -38% | [6]; at 3.7 µM -16% | [6]; at 11.0 µM 25% | [7]; [16] 5% | [7]; [17] 23% | [8]; at 1.2 µM -30% | [8]; at 3.7 µM -4% | [8]; at 11.0 µM -1% | [8]; at 33.0 µM 46% | [9]; [16] 7% | [9]; [17] -10% | [10]; at 1.2 µM -31% | [10]; at 3.7 µM -36% | [10]; [16] 8% | [10]; at 11.0 µM -21% | [10]; [17] 9% | [11]; at 1.2 µM -48% | [11]; at 3.7 µM -37% | [11]; at 11.0 µM -58% | [12]; at 1.2 µM -26% | [12]; at 3.7 µM -10% | [12]; at 11.0 µM 10% | [13]; at 1.2 µM 3% | [13]; at 3.7 µM -4% | [13]; at 11.0 µM 1% | [14]; [16] 39% | [15]; at 1.2 µM -32% | [15]; at 3.7 µM -33% | [15]; at 11.0 µM 1%
active: [1]; at 33.0 µM 97% | [1]; at 100.0 µM 99% | [3]; at 33.0 µM 98% | [3]; at 100.0 µM 99% | [4]; at 33.0 µM 97% | [4]; [17] 97% | [4]; at 50.0 µM 89.6% | [4]; at 100.0 µM 97% | [5]; at 33.0 µM 98% | [5]; [17] 98% | [5]; at 50.0 µM 90.8% | [5]; at 100.0 µM 99% | [6]; at 33.0 µM 98% | [6]; at 100.0 µM 98% | [7]; at 50.0 µM 89.5% | [8]; at 100.0 µM 94% | [9]; at 50.0 µM 84.5% | [10]; at 33.0 µM 97% | [10]; at 50.0 µM 87% | [10]; at 100.0 µM 98% | [11]; at 33.0 µM 91% | [11]; at 100.0 µM 97% | [12]; at 33.0 µM 97% | [12]; at 100.0 µM 97% | [13]; at 33.0 µM 97% | [13]; at 100.0 µM 98% | [14]; [17] 98% | [14]; at 50.0 µM 92.3% | [15]; at 33.0 µM 97% | [15]; at 100.0 µM 98%

O=[N+]([O-])C(=C(NCc1ccccc1)NCc1ccccc1)C(Cl)=C(Cl)Cl
active: [2]; at 33.0 µM 83% | [2]; at 100.0 µM 85% | [11]; at 100.0 µM 70%
inactive: [1]; at 1.2 µM 1% | [1]; at 3.7 µM 2% | [1]; at 11.0 µM 7% | [1]; at 33.0 µM 10% | [1]; at 100.0 µM 41% | [2]; at 1.2 µM 3% | [2]; at 3.7 µM 18% | [2]; at 11.0 µM 56% | [3]; at 1.2 µM -2% | [3]; at 3.7 µM 3% | [3]; at 11.0 µM 5% | [3]; at 33.0 µM 29% | [3]; at 100.0 µM 62% | [4]; at 1.2 µM 1% | [4]; at 3.7 µM 1% | [4]; [16] -8% | [4]; at 11.0 µM 6% | [4]; at 33.0 µM 13% | [4]; [17] 57% | [4]; at 50.0 µM 26.6% | [4]; at 100.0 µM 52% | [5]; at 1.2 µM -1% | [5]; at 3.7 µM 0% | [5]; [16] -7% | [5]; at 11.0 µM 4% | [5]; at 33.0 µM 14% | [5]; [17] 24% | [5]; at 50.0 µM 23.6% | [5]; at 100.0 µM 54% | [6]; at 1.2 µM -4% | [6]; at 3.7 µM -3% | [6]; at 11.0 µM 1% | [6]; at 33.0 µM 11% | [6]; at 100.0 µM 56% | [7]; [16] 2% | [7]; [17] 45% | [7]; at 50.0 µM 66% | [8]; at 1.2 µM -5% | [8]; at 3.7 µM -3% | [8]; at 11.0 µM 6% | [8]; at 33.0 µM 14% | [8]; at 100.0 µM 62% | [9]; [16] 40% | [9]; [17] 55% | [9]; at 50.0 µM 64.2% | [10]; at 1.2 µM -5% | [10]; at 3.7 µM -9% | [10]; [16] 0% | [10]; at 11.0 µM 0% | [10]; at 33.0 µM 5% | [10]; [17] 42% | [10]; at 50.0 µM 33% | [10]; at 100.0 µM 49% | [11]; at 1.2 µM 1% | [11]; at 3.7 µM 2% | [11]; at 11.0 µM 9% | [11]; at 33.0 µM 19%
